Inconclusive results are not listed. Activity calls are given as the source filed them. Unless noted, calls come from the whole dose curve; as a rule, active = well fitted curve in either direction with a large enough effect (not every such curve was filed as active); inconclusive = small, poorly fitted or top-dose-only effect, or another doubt; inactive = flat fitted curve, though single readings scatter.
Experiments:
[1] = target: Lysosomal acid glucosylceramidase (Homo sapiens) (UniProt P04062); experiment: Glucocerebrosidase-p2 (AID 348; in the data active = potency below about 10 µM; note: potency is the fitted concentration of half-maximal effect); details: purified GBA, blue fluorogenic substrate, 40 min
Method in brief: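 Normal human glucocerebrosidase (0.2 nM) with blue fluorogenic substrate (80 uM final) in citrate/phosphate pH 5.9 with 10mM sodium taurocholate, 0.01% tween-20; 40 min RT, NaOH/glycine stop; fluorescence Ex 365/Em 440; AC50 from a titration from 0.6 nM upwards.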

[2] = AP1 Signaling Pathway (AID 357); details: ME-180 AP-1-bla reporter, EGF-induced, beta-lactamase ratio, 5 h; at 7.69 µM (top of the series) unless noted;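 note: ME-180 reporter cells stimulated with EGF at its EC50 level; % is set by controls: 0 for no effect and ±100 for the full control effect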
Method in brief: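 First, ME-180 AP-1-bla cells were cultured overnight at 37 °C in low-serum Opti-MEM. Next, titrated compounds with EC50 EGF were incubated 5 hours. Finally, CCF4 was added for 2.5 hours and the 460/530 nm ratio recorded.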

[3] = target: Cytochrome P450 1A2 (Homo sapiens) (UniProt P05177); experiment: p450-cyp1a2 (AID 410; calls by dose curve; note: potency is the fitted concentration of half-maximal effect;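 for activity change, negative = inhibition: -100% = full effect of reference inhibitor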); details: recombinant CYP1A2, luciferin-ME demethylation, luminescence; series mostly up to 11.4 µM
Method in brief: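 Read-out is luminescence from luciferin produced by CYP1A2 demethylation of Luciferin-ME (100uM, at Km). Detection reagent stopped the 60 min NADPH-dependent reaction; signals were normalized to 57 uM furafylline.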

[4] = NFAT Signaling Pathway (AID 444); details: Jurkat NFAT-bla M1, carbachol, beta-lactamase ratio, 5 h; at 7.69 µM (top of the series) unless noted;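 note: carbachol stimulus at about its EC50 of 1 µM final; % is set by controls: 0 for no effect and ±100 for the full control effect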
Method in brief: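 Jurkat cells with NFAT-driven β-lactamase reporter and co-expressed M1 receptor, stimulated with carbachol (final 1 uM, ~EC50), compound titration, 5 h at 37 °C. CCF4 loaded 1 h at RT; 460/530 nm ratio gave %activity and AC50.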

[5] = Stat Signaling Pathway (AID 446); details: ME-180 SIE beta-lactamase reporter, IL-6 stimulated, 5 h; at 7.69 µM (top of the series) unless noted;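 note: ME-180 cervical cancer cells given 40 pM IL-6 alongside compound; SIE-controlled beta-lactamase reporter measured as 460/530 nm FRET emission ratio; % is set by controls: 0 for no effect and ±100 for the full control effect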
Method in brief: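 Normalization used AC90 stimulation (300 pM IL-6) and AC90 inhibition (125 nM pan-JAK inhibitor at 40 pM IL-6). The underlying signal is SIE-driven beta-lactamase in ME-180 cells after 5 h IL-6 exposure with compound.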

[6] = target: Glucocorticoid receptor (Homo sapiens) (UniProt P04150); experiment: GR-GFP Redistribution (AID 450;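 active = compounds whose dose series gives a full or clear partial fitted curve of increased nuclear translocation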; note: potency is the fitted concentration of half-maximal effect); details: U2OS GR-GFP nuclear translocation, laser cytometry, 2 h
[7] = target: Glucocorticoid receptor (Homo sapiens) (UniProt P04150); experiment: GR-EFC Redistribution (AID 451; calls by dose curve; note: potency is the fitted concentration of half-maximal effect); details: CHO-K1 GR-EFC translocation, beta-gal luminescence, 2 h
Method in brief: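 CHO-K1 cells expressing nuclear EA and GR-ED fragments of b-gal; compounds titrated up to 46 uM final, 2 h at 37 C. GR nuclear translocation read as complemented b-gal luminescence after 1 h RT detection.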

[8] = target: Mitogen-activated protein kinase 10 (Mus musculus) (UniProt Q61831); experiment: JNK3 AlphaScreen Assay (AID 530); details: JNK3 lysate, c-Jun phosphorylation; series mostly up to 11.4 µM;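 note: kinase came from lysate of stimulated human HepG2 cells; signal reports phosphorylation of biotinylated GST-cJun 1-79 at Ser73 with 10 µM ATP; % is set by controls: 0 for no effect and ±100 for the full control effect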
Method in brief: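 HepG2 lysate (IL-1b/TNFa pre-activated) + biotin-GST-cJun 1-79 + anti-pSer73 cJun; cpd titration, 15 min RT; ATP 10 uM start; Tris pH 7.6, MgCl2, DTT, vanadate; beads in EDTA buffer; AlphaScreen.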

[9] = target: 3',5'-cyclic-AMP phosphodiesterase 4B (Homo sapiens) (UniProt Q07343); experiment: qHTS Assay for Inhibitors of PDE-IV (AID 607; active = well fitted activation curve with a large enough effect in the main read-out, with a control signal flat, not every such curve was filed as active; note: % of control where 0% means no effect); details: HEK293 ACTOne CNG channel cells, membrane potential fluorescence; series mostly up to 22.9 µM
Method in brief: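 HEK293 ACTOne cells with CNG channel (1000/well), endogenous PDE4; membrane potential dye, compounds up to 22.9 uM final. Fluorescence Ex 535/Em 590; RO 20-1724 (100 uM final) as reference.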

[10] = target: Cytochrome P450 3A4 (Homo sapiens) (UniProt P08684); experiment: qHTS Assay for Activators of Cytochrome P450 3A4 (AID 885; active = well fitted curve in the direction sought with a large enough effect; an effect the other way counts as inactive or inconclusive; note: nearly all actives have a fitted effect of over 65% in size); details: recombinant CYP3A4, Luciferin-PPXE luminescence, 60 min; series mostly up to 11.4 µM
Method in brief: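 Human CYP3A4 dealkylates Luciferin-PPXE to luciferin, which luciferase detection converts to light. Substrate was at its KM (25uM), buffer 200mM KPO4, reaction 60 min at RT.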

[11] = target: Cytochrome P450 2C19 (Homo sapiens) (UniProt P33261); experiment: qHTS Assay for Inhibitors and Substrates of Cytochrome P450 2C19 (AID 899; active = well fitted curve in the direction sought with a large enough effect; an effect the other way counts as inactive or inconclusive; note: nearly all actives have a fitted effect of over 60% in size; note: potency is the fitted concentration of half-maximal effect); details: recombinant CYP2C19, luciferin-H EGE luminescence; series mostly up to 11.4 µM
Method in brief: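 Luminescent read-out of luciferin formed from Luciferin-H EGE (10uM, equal to KM). Enzyme 5nM in 50mM KPO4; compound added, 10 min at 37C, then NADPH regenerating system for 60 min at 37C. Full inhibition defined by 57uM ketoconazole.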

[12] = qHTS Assay for Identification of Small Molecule Agonists for Hypoxia Response Element Signaling Pathway (AID 914; active = well fitted activation curve with a large enough effect in the signal ratio, with a control signal flat, not every such curve was filed as active; the % refers to the signal ratio; note: % of control where 0% means no effect); details: ME-180 (cervical carcinoma) HRE-bla reporter, beta-lactamase ratio, CoCl2, 17 h; activation: stronger effect = higher value
Method in brief: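 Cells were plated overnight, pin-dosed with compound in a titration series, co-stimulated with EC50 CoCl2 and incubated 17 hours at 37 degrees Celsius. CCF4 substrate was then loaded, and AC50 values came from the 460nm/530nm ratio.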

[13] = target: Cytochrome P450 2D6 (Homo sapiens) (UniProt P10635); experiment: qHTS Assay for Inhibitors and Substrates of Cytochrome P450 2D6 (AID 891; active = well fitted curve in the direction sought with a large enough effect; an effect the other way counts as inactive or inconclusive; note: nearly all actives have a fitted effect of over 60% in size; note: potency is the fitted concentration of half-maximal effect); details: recombinant CYP2D6, luciferin-ME EGE luminescence; series mostly up to 11.4 µM
Method in brief: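 Luminescent read-out of luciferin formed by 5 nM human CYP2D6 demethylating 30 uM Luciferin-ME EGE (Km level) over 60 min at room temperature after NADPH regeneration addition. Data normalized to full inhibition by 1.43 uM quinidine.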

[14] = Confirmation and Secondary Assay for Modulators of Hemoglobin Beta Chain Splicing at IVS2 654 locus (AID 910; active = well fitted curve in the direction sought with a large enough effect; an effect the other way counts as inactive or inconclusive;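 note: HeLa cells stably carrying EGFP split by mutant beta-globin IVS2-654 intron; % of control where 0% means no effect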); details: HeLa EGFP-654 splicing reporter, GFP fluorescence, 48 h; series mostly up to 38.3 µM
Method in brief: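 HeLa cells stably expressing EGFP interrupted by β-globin IVS2-654 intron, seeded overnight in Opti-MEM/2% FCS, then treated 2 days at 37 °C. Restored splicing read as total peak GFP intensity per well by laser scanning cytometry (488 nm excitation, 500–520 nm emission); 500 nM antisense PNA as control.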

[15] = Confirmation and Secondary Assay for Modulators of Hemoglobin Beta Chain Splicing at IVS2 705 locus (AID 930; active = well fitted curve in the direction sought with a large enough effect; an effect the other way counts as inactive or inconclusive;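 note: HeLa cells stably expressing the EGFP-705 splicing reporter; GFP fluorescence per well restored by corrected splicing of the IVS2-705 intron in EGFP; % of control where 0% means no effect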); details: HeLa EGFP-705 splicing reporter, GFP fluorescence, 48 h; series mostly up to 38.3 µM
Method in brief: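 Splice-correction reporter: EGFP cDNA split by beta-globin intron 2 bearing the 705 mutation, stably in HeLa. Compound incubation 2 days, 37C; fluorescent objects 5-250 µm summed per well.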

Glucocorticoid receptor (Homo sapiens), sequence (P04150 whole entry, looked up, the tested form may be a part): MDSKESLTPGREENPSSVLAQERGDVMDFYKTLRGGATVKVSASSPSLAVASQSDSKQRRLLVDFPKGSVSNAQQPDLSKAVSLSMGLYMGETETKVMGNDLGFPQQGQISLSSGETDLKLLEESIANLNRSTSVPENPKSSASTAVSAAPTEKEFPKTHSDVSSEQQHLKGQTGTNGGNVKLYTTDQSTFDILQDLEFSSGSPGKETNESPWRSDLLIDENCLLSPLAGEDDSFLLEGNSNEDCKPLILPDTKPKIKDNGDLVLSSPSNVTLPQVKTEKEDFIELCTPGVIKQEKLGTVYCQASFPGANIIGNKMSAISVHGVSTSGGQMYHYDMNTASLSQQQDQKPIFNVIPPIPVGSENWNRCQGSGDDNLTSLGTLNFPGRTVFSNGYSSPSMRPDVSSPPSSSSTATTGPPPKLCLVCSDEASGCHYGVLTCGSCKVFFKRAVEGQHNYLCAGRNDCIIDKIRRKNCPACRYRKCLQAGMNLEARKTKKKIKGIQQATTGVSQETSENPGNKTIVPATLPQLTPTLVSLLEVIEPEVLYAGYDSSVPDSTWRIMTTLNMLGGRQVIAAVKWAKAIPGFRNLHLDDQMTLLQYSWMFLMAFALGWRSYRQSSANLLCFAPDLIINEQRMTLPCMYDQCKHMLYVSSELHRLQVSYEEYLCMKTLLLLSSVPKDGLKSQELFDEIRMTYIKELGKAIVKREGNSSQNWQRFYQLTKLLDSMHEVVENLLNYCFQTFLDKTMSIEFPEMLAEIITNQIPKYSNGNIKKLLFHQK
Cytochrome P450 2C19 (Homo sapiens), sequence (P33261 whole entry, looked up): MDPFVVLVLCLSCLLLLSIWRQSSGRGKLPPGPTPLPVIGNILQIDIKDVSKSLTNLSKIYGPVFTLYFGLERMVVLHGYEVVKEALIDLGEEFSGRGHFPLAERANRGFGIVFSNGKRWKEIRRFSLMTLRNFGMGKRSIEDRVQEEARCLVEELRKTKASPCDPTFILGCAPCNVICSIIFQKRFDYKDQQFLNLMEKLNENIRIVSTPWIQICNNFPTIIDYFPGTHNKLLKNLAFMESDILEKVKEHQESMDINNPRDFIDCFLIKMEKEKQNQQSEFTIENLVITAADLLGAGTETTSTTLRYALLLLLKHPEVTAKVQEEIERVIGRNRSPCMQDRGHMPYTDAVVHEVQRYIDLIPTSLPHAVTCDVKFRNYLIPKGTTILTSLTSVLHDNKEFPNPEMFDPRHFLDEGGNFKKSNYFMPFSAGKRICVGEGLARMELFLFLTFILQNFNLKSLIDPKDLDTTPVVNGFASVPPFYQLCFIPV
Cytochrome P450 1A2 (Homo sapiens), sequence (P05177 whole entry, looked up): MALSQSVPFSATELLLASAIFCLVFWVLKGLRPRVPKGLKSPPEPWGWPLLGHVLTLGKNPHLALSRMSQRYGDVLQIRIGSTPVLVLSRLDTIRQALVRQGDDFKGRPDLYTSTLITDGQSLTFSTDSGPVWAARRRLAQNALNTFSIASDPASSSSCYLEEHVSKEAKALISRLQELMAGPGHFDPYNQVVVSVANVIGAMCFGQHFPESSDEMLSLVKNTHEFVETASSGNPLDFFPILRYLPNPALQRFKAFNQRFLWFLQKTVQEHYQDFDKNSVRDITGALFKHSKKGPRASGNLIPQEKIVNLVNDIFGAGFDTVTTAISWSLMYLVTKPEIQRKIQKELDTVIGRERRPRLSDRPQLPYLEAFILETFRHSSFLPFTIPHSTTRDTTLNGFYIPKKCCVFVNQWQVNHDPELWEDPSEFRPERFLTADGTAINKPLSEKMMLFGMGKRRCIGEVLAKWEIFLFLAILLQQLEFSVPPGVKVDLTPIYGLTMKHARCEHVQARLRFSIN
Lysosomal acid glucosylceramidase (Homo sapiens), sequence (P04062 whole entry, looked up): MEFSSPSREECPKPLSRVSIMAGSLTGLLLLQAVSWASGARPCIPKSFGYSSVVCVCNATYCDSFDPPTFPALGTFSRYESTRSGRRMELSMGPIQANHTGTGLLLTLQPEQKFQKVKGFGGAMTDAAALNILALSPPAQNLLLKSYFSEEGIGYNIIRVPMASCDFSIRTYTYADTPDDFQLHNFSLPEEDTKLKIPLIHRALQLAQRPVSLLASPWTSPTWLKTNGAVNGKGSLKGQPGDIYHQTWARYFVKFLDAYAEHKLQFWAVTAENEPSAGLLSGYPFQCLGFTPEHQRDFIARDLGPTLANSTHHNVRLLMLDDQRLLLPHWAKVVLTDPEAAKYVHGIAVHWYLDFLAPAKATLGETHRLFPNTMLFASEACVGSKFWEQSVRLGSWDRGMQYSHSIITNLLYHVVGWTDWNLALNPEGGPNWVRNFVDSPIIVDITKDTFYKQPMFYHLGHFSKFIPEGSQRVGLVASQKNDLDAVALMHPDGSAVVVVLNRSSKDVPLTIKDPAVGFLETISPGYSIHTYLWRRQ
3',5'-cyclic-AMP phosphodiesterase 4B (Homo sapiens), sequence (Q07343 whole entry, looked up): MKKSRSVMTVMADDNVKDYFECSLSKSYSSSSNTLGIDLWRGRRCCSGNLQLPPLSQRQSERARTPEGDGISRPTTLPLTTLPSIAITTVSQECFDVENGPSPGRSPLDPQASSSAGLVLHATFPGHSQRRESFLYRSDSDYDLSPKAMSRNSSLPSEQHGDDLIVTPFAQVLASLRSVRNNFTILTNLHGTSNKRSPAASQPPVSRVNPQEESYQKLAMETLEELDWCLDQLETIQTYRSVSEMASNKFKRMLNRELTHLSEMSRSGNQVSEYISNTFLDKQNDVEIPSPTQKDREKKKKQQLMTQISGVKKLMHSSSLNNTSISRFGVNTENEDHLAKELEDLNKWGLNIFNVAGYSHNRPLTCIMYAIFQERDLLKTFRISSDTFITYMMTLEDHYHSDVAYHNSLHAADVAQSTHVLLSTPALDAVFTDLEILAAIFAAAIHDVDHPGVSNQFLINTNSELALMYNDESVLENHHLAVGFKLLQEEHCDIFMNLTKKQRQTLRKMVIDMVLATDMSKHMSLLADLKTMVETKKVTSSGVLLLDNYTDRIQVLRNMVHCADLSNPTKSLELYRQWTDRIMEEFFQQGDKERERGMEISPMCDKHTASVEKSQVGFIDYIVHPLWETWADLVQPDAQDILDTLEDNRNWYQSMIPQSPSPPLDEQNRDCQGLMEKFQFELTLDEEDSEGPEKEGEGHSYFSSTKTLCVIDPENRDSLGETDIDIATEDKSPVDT
Cytochrome P450 3A4 (Homo sapiens), sequence (P08684 whole entry, looked up): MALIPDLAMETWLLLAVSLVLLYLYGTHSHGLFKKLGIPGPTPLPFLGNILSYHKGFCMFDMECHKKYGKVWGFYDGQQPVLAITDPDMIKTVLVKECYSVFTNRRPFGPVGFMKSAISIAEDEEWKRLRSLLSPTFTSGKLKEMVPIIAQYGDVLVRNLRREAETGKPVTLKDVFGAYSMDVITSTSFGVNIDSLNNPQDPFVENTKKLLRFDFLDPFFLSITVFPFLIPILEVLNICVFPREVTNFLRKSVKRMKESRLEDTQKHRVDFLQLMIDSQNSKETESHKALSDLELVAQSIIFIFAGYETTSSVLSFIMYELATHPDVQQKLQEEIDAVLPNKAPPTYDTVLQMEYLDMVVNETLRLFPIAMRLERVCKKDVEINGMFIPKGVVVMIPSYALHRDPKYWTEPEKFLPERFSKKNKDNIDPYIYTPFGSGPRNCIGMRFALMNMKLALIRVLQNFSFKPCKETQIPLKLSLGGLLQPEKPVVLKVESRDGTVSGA
Cytochrome P450 2D6 (Homo sapiens), sequence (P10635 whole entry, looked up): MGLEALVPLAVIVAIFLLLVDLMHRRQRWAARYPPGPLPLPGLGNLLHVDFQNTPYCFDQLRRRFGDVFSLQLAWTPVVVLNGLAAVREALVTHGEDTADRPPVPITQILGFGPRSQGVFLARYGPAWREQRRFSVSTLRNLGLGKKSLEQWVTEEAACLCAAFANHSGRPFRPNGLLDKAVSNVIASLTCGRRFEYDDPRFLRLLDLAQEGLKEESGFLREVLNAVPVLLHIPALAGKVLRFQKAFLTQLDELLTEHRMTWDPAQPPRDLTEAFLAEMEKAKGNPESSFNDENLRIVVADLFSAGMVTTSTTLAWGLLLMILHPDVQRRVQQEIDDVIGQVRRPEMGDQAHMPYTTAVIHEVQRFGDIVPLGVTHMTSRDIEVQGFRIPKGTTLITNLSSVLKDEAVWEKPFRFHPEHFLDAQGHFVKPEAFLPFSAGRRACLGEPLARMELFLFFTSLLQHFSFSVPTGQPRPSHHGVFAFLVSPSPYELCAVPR

N/C(CC(=O)Nc1cc(C(F)(F)F)ccc1Cl)=N\O
active: Potency [3] 1.58 µM
inactive: Potency [1] > 11.4 µM | activity change, negative = inhibition [2] -3.52% | activity change, negative = inhibition [4] 11.5% | activity, negative = inhibition [5] -1.63% | Potency [6] > 46 µM | Potency [7] > 9.22 µM | Potency [8] | Potency [9] | Potency [10] | Potency [11]

COc1ccc([C@@H](Nc2ccccn2)c2cc(C(C)(C)C)cc(C(C)(C)C)c2O)cc1
inactive: Potency [1] > 11.4 µM | activity change, negative = inhibition [2] -15.8% | activity change, negative = inhibition [3] 1.2% [at 2.29 µM] | activity change, negative = inhibition [4] -8.5% | activity, negative = inhibition [5] -15.2% | Potency [6] > 46 µM | Potency [7] > 9.22 µM | Potency [8] | Potency [9] | Potency [10] | activation [12] 3.06%
active: Potency [11] 2.51 µM

Cc1cc(C(C)(C)C)c(OCCCN2CCOCC2)c(C(C)(C)C)c1
active: Potency [13] 2 µM
inactive: Potency [1] > 11.4 µM | activity change, negative = inhibition [2] 3.87% | activity change, negative = inhibition [3] -17.7% [at 2.29 µM] | activity change, negative = inhibition [4] -12.7% | activity, negative = inhibition [5] 0.456% | Potency [6] > 46 µM | Potency [7] > 9.22 µM | Potency [8] | Potency [9] | Potency [10] | activation [12] 1.57%

O=C(O)CCC(=O)c1ccc2ccc3cccc4ccc1c2c34
active: Potency [3] 1.26 µM
inactive: Potency [1] > 11.4 µM | activity change, negative = inhibition [2] 5.4% | activity change, negative = inhibition [4] 19.9% | activity, negative = inhibition [5] -5.24% | Potency [6] > 46 µM | Potency [7] > 9.22 µM | Potency [8] | Potency [9] | Potency [13]

CN=C(N)/N=C(\N)Nc1cc2ccccc2c2ccccc12
inactive: Potency [1] > 11.4 µM | activity change, negative = inhibition [2] -3.61% | activity change, negative = inhibition [4] 27.5% | activity, negative = inhibition [5] 12.7% | Potency [6] > 46 µM | Potency [7] > 9.22 µM | Potency [8] | Potency [9]
active: Potency [3] 0.251 µM | Potency [13] 1.58 µM

Clc1cc2c(c(CSC3=NCN(CC4CC4)CN3)c1)OCOC2
active: Potency [3] 3.16 µM | Potency [13] 0.199 µM
inactive: Potency [1] > 11.4 µM | activity change, negative = inhibition [2] 5.83% | activity change, negative = inhibition [4] -19.2% | activity, negative = inhibition [5] 0.512% | Potency [6] > 46 µM | Potency [7] > 9.22 µM | Potency [8] | Potency [9]

Clc1ccc2c(N3CCC(CCC4CCN(c5ncnc6cc(Cl)ccc56)CC4)CC3)ncnc2c1
active: Potency [3] 3.16 µM | Potency [13] 0.794 µM
inactive: Potency [1] > 11.4 µM | activity change, negative = inhibition [2] 0.285% | activity change, negative = inhibition [4] 0.959% | activity, negative = inhibition [5] 0.136% | Potency [6] > 46 µM | Potency [7] > 9.22 µM | Potency [8] | Potency [9]

Cc1c(N2CCCC2)cc2c(c1NC(=O)c1ccccc1Cl)C(C)(C)CC2(C)C
active: Potency [11] 0.794 µM
inactive: Potency [1] > 11.4 µM | activity change, negative = inhibition [2] -3.93% | activity change, negative = inhibition [3] -13.1% [at 2.29 µM] | activity change, negative = inhibition [4] -10.2% | activity, negative = inhibition [5] -9.5% | Potency [6] > 46 µM | Potency [7] > 9.22 µM | Potency [8] | Potency [9] | Potency [10]

NCCSCc1ccccc1Cl
inactive: Potency [1] > 11.4 µM | activity change, negative = inhibition [2] 1.67% | activity change, negative = inhibition [4] -5.94% | activity, negative = inhibition [5] 2.36% | Potency [6] > 46 µM | Potency [7] > 9.22 µM | Potency [8] | Potency [9]
active: Potency [3] 3.16 µM | Potency [13] 3.16 µM

CC1(C)[C@@H]2CC[C@@](C)(C2)[C@H]1OC(=O)c1ccccc1C(=O)O
inactive: Potency [1] > 11.4 µM | activity change, negative = inhibition [2] -1.12% | Potency [3] | activity change, negative = inhibition [4] 4.7% | activity, negative = inhibition [5] -3.05% | Potency [6] > 46 µM | Potency [7] > 9.22 µM | Potency [8] | Potency [9] | Potency [10] | Potency [13] | Potency [11]

CCOC(=S)SCC(=O)O
inactive: Potency [1] > 11.4 µM | activity change, negative = inhibition [2] 3.32% | Potency [3] | activity change, negative = inhibition [4] 9.65% | activity, negative = inhibition [5] 16.6% | Potency [6] > 46 µM | Potency [7] > 9.22 µM | Potency [8] | Potency [9] | Potency [13]

CN(C)C(=O)c1ccc(-c2nc(Nc3ccncc3)c3ccccc3n2)cc1
active: Potency [1] 3.84 µM | Potency [3] 7.94 µM
inactive: activity change, negative = inhibition [2] -14.2% | activity change, negative = inhibition [4] -7.95% | activity, negative = inhibition [5] -6.09% | Potency [6] > 46 µM | Potency [7] > 46 µM | Potency [8] | Potency [9] | Potency [10] | outcome [14] | activation [12] -8.23% | outcome [15]
